# Laboratory results from the supplement of paper PMC8975748.
# Where a name gives a salt, the structure may show the parent alone.
# Tested on: Saccharomyces cerevisiae BY4741 SeMeCo community
# Assay: z-score of subpopulation abundance vs DMSO median, subpopulation auxotrophic for HLU; higher = larger share of this subpopulation than in DMSO controls
# Details: 10 µM; 24 h; SM minimal medium; subpopulation (auxotrophy): HLU
# Experimental: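 Fluorescent four-plasmid SeMeCo (self-establishing metabolically cooperating S. cerevisiae BY4741 community; plasmids pH-mRuby2, pL-mWasabi, pU-eCFP, pM-TagRFP657) was grown 24 h in minimal SM medium with each Selleck FDA-approved drug at 10 µM in 384-well plates. Cells were fixed and imaged by high-content confocal microscopy. For each auxotrophic subpopulation (and the prototroph), a z-score gives the deviation from the DMSO vehicle-control population median.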
row,Compound,z-score of subpopulation abundance
1,N[C@@H]1C[C@H]1c1ccccc1 [Tranylcypromine (2-PCPA) HCl],0.05
2,CC[N+](C)(CC)CCOC(=O)C(O)(c1ccccc1)c1ccccc1 [Methylbenactyzine Bromide],-0.28
3,CCC1=C[C@H]2CN3CCc4c([nH]c5ccccc45)[C@](C(=O)OC)(C2)[C@H]13 [Catharanthine],-0.62
4,CCN(C)C(=O)Oc1cccc([C@H](C)N(C)C)c1 [Rivastigmine Tartrate],-0.41
5,CN(C)[C@@H]1C(=O)C(C(N)=O)=C(O)[C@@]2(O)C(=O)C3=C(O)c4c(O)cccc4[C@@](C)(O)[C@H]3[C@H](O)[C@@H]12 [Oxytetracycline Dihydrate],0.15
6,CC[C@@]1(O)C(=O)OCc2c1cc1n(c2=O)Cc2cc3ccccc3nc2-1 [Camptothecin],-0.42
7,C=CCN1C[C@H](C(=O)N(CCCN(C)C)C(=O)NCC)C[C@@H]2c3cccc4[nH]cc(c34)C[C@H]21 [Cabergoline],-0.08
8,CCN1CC2(OC(=O)c3ccccc3NC(C)=O)CCC(OC)C34C1C(CC23)C1(O)CC(OC)C2CC4C1(O)C2OC (centres undefined) [Lappaconitine],-0.47
9,CN1[C@@H]2CC[C@H]1C[C@@H](OC(=O)C(CO)c1ccccc1)C2 (some centres undefined) [Atropine sulfate monohydrate],-0.61
10,CN[C@@H]1[C@@H](O)[C@@H](O[C@@H]2[C@@H](O)[C@H](O[C@H]3O[C@H]([C@@H](C)O)[C@@H](O)[C@H](O)[C@H]3N)[C@@H](N)C[C@H]2N)OC[C@]1(C)O [Geneticin (G418 Sulfate)],0.77
11,COc1ccc(C=O)cc1 [p-Anisaldehyde],-0.91
12,NCCc1c[nH]c2ccc(O)cc12 [Serotonin HCl],-0.94
13,CN1[C@@H]2CC[C@H]1C[C@@H](OC(=O)[C@H](CO)c1ccccc1)C2 [Hyoscyamine],0.2
14,Oc1cc(Cl)ccc1Oc1ccc(Cl)cc1Cl [Triclosan],2.87
15,C[C@H]1O[C@H](O[C@H]2[C@H](O)[C@@H](O)[C@@H](O)[C@H](O)[C@@H]2O)[C@@H](N)C[C@@H]1NC(=N)C(=O)O [Kasugamycin hydrochloride],0.46
16,C[CH2][Hg][S]c1ccccc1C(=O)[O-].[Na+] [Thimerosal],15.9
17,CC[C@H]1CN2CC[C@]3(C(=O)Nc4ccccc43)[C@@H]2C[C@@H]1/C(=C\OC)C(=O)OC [Rhynchophylline],0.21

row,Compound,z-score of subpopulation abundance
1,COc1ccc(C(CN(C)C)C2(O)CCCCC2)cc1 (centres undefined) [Venlafaxine],-0.41
2,CCN(CC)CCOC(=O)C(O)(c1ccccc1)c1ccccc1 [Benactyzine hydrochloride],0.38
3,C[N+]1(C)[C@@H]2C[C@@H](OC(=O)[C@H](CO)c3ccccc3)C[C@H]1[C@@H]1O[C@@H]12 [Methscopolamine],0.5
4,C=CC[C@]1(O)CC[C@H]2[C@@H]3CCC4=CC(=O)CCC4=C3C=C[C@@]21C [Altrenogest],0.03
5,C[N+]12CCC(CC1)C(OC(=O)C(O)(c1ccccc1)c1ccccc1)C2 (centres undefined) [Clidinium Bromide],-0.31
6,CN(C)C(=O)Oc1cccc([N+](C)(C)C)c1 [Neostigmine Bromide],0.32
7,Cc1cc(C(C#N)c2ccc(Cl)cc2)c(Cl)cc1NC(=O)c1cc(I)cc(I)c1O (centres undefined) [Closantel],0.79
8,CCN(C)C(=O)Oc1cccc([C@H](C)N(C)C)c1 [Rivastigmine],-0.24
9,CC(=O)OCC1=C(C(=O)O)N2C(=O)C(N)C2SC1 (centres undefined) [7-Aminocephalosporanic acid],-0.25
10,CC1(C)SC2C(N)C(=O)N2C1C(=O)O (centres undefined) [6-Aminopenicillanic acid],-0.15
11,Nc1ccncc1 [4-Aminopyridine],0.05
12,CN1C(=O)COc2c(C(=O)NC3CN4CCC3CC4)cc(Cl)cc21 (centres undefined) [Azasetron HCl],-0.64
13,CCOC(=O)Nc1ccc(NCc2ccc(F)cc2)cc1N [Retigabine 2HCl],-0.42
14,Cn1cc(C2=C(c3cn(C4CCN(Cc5ccccn5)CC4)c4ccccc34)C(=O)NC2=O)c2ccccc21,0.26
15,NC(=O)CN1CCCC1=O [Piracetam],1.5
16,COC(=O)C1=CCCN(C)C1 [Arecoline HBr],0.06
17,CN(C)[C@@H]1C(=O)C(C(N)=O)=C(O)[C@@]2(O)C(=O)C3=C(O)c4c(O)ccc(Cl)c4[C@@](C)(O)[C@H]3C[C@@H]12 [Chlortetracycline HCl],-0.5
